# Sampled rows, rich in hits. Any-hit rate of the full collection: about 3.2%.
# AmpC inh no detg: qHTS Inhibitors of AmpC Beta-Lactamase (assay without detergent) | AmpC nitrocefin hydrolysis, absorbance 480 nm, 0.0001% Triton | Potency, µM (top dose mostly 57.1 µM), for inactives: top-dose activity change, negative = inhibition, usual class: inhibitors | hit rate 0.52% among 330,000 | AID 485341, 2010;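 also: plate controls were no compound for no effect and no enzyme for full effect; nearly all actives have a fitted effect of over 20% in size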
# Target sequence (P00811 whole entry, looked up): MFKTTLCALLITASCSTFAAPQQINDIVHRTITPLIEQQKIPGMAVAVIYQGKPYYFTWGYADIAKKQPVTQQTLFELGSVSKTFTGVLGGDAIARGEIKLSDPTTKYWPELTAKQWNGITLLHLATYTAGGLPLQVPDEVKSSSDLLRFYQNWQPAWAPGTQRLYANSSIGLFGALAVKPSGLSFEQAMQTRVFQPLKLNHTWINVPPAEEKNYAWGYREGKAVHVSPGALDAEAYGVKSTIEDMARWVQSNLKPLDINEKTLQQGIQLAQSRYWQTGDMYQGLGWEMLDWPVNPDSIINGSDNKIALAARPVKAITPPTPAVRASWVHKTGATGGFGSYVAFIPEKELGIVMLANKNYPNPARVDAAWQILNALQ
#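 20 mM phosphate pH 7.0 + 0.01% (detergent screen) or 0.0001% Triton X-100; 5.3 nM AmpC reagent; cpd preinc 15 min RT; nitrocefin (800 uM stock) to start; A480 q20 s × 4 min; Activity was normalised to no-enzyme and no-compound control wells.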
# Sm TGR block: qHTS Assay for the Inhibitors of Schistosoma Mansoni Peroxiredoxins. purified TGR, DTNB reduction, TNB absorbance 405 nm. Potency, µM (top dose mostly 114 µM), inactives show at the top dose activity change, negative = inhibition, usual class: inhibitors. hit rate 3% among 360,000. AID 485364, 2010; also: nearly all actives have a fitted effect of over 60% in size
#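 TGR 20 nM + NADPH 100 uM (dispensed conc.), cpd preinc 15 min RT; start with NADPH (500 uM addition) then DTNB (15 mM addition). Kinetic TNB absorbance, 405 nm filter. Four-parameter Hill fit across titration.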
# AmpC detergent: qHTS Inhibitors of AmpC Beta-Lactamase (assay with detergent); P00811; AmpC hydrolysis of nitrocefin, absorbance 480 nm, 0.01% Triton; Potency, µM (highest dose often 114 µM), for inactives: at the top dose activity change, negative = inhibition, usual class: inhibitors; hit rate 0.041% among 370,000; AID 485294, 2010;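 also: 0% = no-compound wells and -100% = no-enzyme wells; nearly all actives have a fitted effect of over 25% in size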
#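 AmpC (5.3 nM in the dispensed reagent) in 20 mM phosphate pH 7.0 with 0.01% (detergent screen) or 0.0001% Triton X-100 was preincubated with compounds for 15 min at room temperature. Nitrocefin was then added from an 800 uM solution, and hydrolysis was followed at 480 nm.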
# AMA1 RON2 block: qHTS for Inhibitors of AMA1-RON; Towards Development of Antimalarial Drug Lead: Primary Screen. Plasmodium falciparum AMA1 (3D7) - RON2 peptide interaction. AlphaScreen AMA1-biotinylated RON2 peptide binding. Potency, µM (titrated, usually from 58.2 µM), without a hit: at the top dose activity change, negative = inhibition, actives largely listed as inhibitors. hit rate 0.2% among 360,000;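 also: 0% = vehicle wells and -100% = peptide control; nearly all actives have a fitted effect of over 45% in size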
#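 AMA1 (3D7) with his tag at 25 nM final met compounds first, then biotinylated RON2 peptide at 25 nM; detection used donor plus acceptor beads, 10 µg/mL apiece, read by AlphaScreen after 30 min at room temperature.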
# RE007 growth inh: qHTS Assay for Inhibitors of the HIV-1 protein Vpr; AID 651644, 2012; Potency, µM (highest dose often 92.2 µM), inactives show at the top dose activity change, negative = less growth, hits mostly inhibitors; S. pombe RE007 Vpr strain, BacTiter-Glo ATP luminescence, 24 h; hit rate 0.21% among 360,000; active = well fitted falling curve with a large enough effect; inconclusive = small, poorly fitted or top-dose-only effect; inactive = no such curve, though single readings can be large or run the other way; also: nearly all actives have a fitted effect of over 50% in size
#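 Fission yeast RE007 carrying one integrated HIV-1 vpr copy, seeded at OD 0.01 in PMG+AL medium with 23 nL pinned compound. Grown 24 h at 30 degrees; viability read by BacTiter-Glo luminescence after 5 min.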
# * marks the source's active call; other numbers are inactive results; ? = inconclusive; nt = no result shown; [ ] = dose if it differs, or a comment. Unless noted, calls follow the shape of the dose curve; as a rule, active = well fitted curve in the direction sought with a large enough effect; inconclusive = small, poorly fitted or top-dose-only effect, or another doubt; inactive = no such curve, though single readings can be large; an effect the other way counts as inactive or inconclusive. Unless noted, % is scaled to controls: 0 for no effect and ±100 for the full control effect; potency is read from the fitted curve at half-maximal effect.
SMILES,AmpC inh no detg,Sm TGR block,AmpC detergent,AMA1 RON2 block,RE007 growth inh
CCCCCCNC(=O)N[C@@H](Cc1ccc(O)cc1)C(=O)NCCC[C@H]1CN2C(=NC[C@H]2C)N1CC1CCC1,96.2%,?,1.2%,-3.5%,-21.4%
O=C(O)c1ccccc1NC(=O)C1CCCO1 (stereo not given),nt,4.7%,7.9%,1.0%,-6.7%
Cc1c(NC(=O)c2ccccc2)c(=O)n(-c2ccccc2)n1C,-16.5%,-1.6%,-3.0%,-0.3%,5.4%
Cc1cc(C)n(CCc2nc(-c3ccco3)cs2)n1,-15.3%,39.8µM*,?,-5.3%,-18.6%
CCc1ccc(NC(=O)Cn2c(=O)nc(-c3ccccc3F)c3cc(Cl)ccc32)cc1,nt,22.4%,8.7%,nt,nt
O=C(CCNc1ccc(F)cc1)c1cccc([N+](=O)[O-])c1,-27.3%,0.501µM*,-10.8%,-20.2%,17.8µM*
O=C(O)c1cccc2c1NC(c1cccc([N+](=O)[O-])c1)C1CC(Sc3ccccc3[N+](=O)[O-])C(Cl)C21 (stereo not given),?,nt,-3.8%,-21.2%,-14.6%
CCn1c(=O)oc2cc(NC(=O)CCl)ccc21,-20.6%,39.8µM*,-2.9%,0.7%,20.7%
COCCNC(=O)c1c(NC(=O)c2cc(=O)c3cc(C)cc(C)c3o2)sc2c1CCCC2,nt,0.0%,16.8%,nt,nt
N#CC(C#N)=NNc1ccc(S(=O)(=O)N2CCCC2)cc1,-18.3%,20µM*,-0.3%,-1.1%[11.6 µM],-0.1%
CCN(CC)CCCN1C=C2C(=O)C(C)(OC(=O)C3CCCC3)C(=O)C=C2C=C1c1ccsc1 (stereo not given),47.9%,50.1µM*,-5.0%,-9.0%,0.2%
COc1cc2cncc(Cc3ccccc3)c2cc1O,nt,nt,nt,13.6%,-9.1%
O=[N+]([O-])c1cccnc1N1CCCNCC1,-15.4%,50.1µM*,-8.8%,-7.1%,-9.9%
Cc1cccc(C)c1Nc1c(-c2ccccc2Cl)nc2cnccn12,nt,-12.2%,-8.6%,nt,nt
COc1ccc(OC(C)c2nc3ccccc3[nH]2)cc1 (stereo not given),nt,-0.4%,13.2%,nt,nt
O=C(O)c1cc(-c2ccc(/C=C3\NC(=O)N(c4ccccc4)C3=O)o2)ccc1Cl,-39.5%,50.1µM*,10.0%,-2.7%,1.5%
O=C(CC1C(=O)OCCN1Cc1ccccc1)Nc1cccc(Cl)c1 (stereo not given),nt,?,0.4%,nt,nt
CCOc1ccc(N2CC(C(=O)NCC(=O)Nc3ccc(F)c(F)c3F)CC2=O)cc1 (stereo not given),-38.9%,31.6µM*,?,0.0%,8.6%
CCOc1ccc(N2C(=O)/C(=C/c3ccco3)N(C)C2=S)cc1,-38.3%,50.1µM*,-8.7%,-17.5%,3.1%
Cc1cc(C)cc(C(=O)N2CC(=O)Nc3ccc(Br)cc3C2c2ccccc2)c1 (stereo not given),nt,1.8%,-6.1%,nt,nt
Cc1ccc(CNC(=S)Nc2ccc(NS(=O)(=O)c3ccc(C)cc3)cc2)cc1,2.24µM*,-0.3%,-0.3%,-9.3%,-23.8%
O=C(CSc1nc(C2CC2)nc2ccccc12)N1c2ccccc2Sc2ccccc21,0.316µM*,-0.4%,-1.5%,0.9%,-0.1%
CCOC(=O)Nc1ccc2c(c1)nc1n2CCN(CCOC)C1,5.8%,-14.7%,-10.8%,-7.1%,12.1%
Cc1ccc(-n2ncc(C(=O)NCCN3CCC(Cc4ccccc4)CC3)c2C2CCN(C(=O)OC(C)(C)C)CC2)cc1,nt,-7.0%,-1.1%,nt,nt
CC1CCN(Cc2c(O)ccc3c(=O)c(Oc4ccccc4Cl)c(C(F)(F)F)oc23)CC1,nt,-3.2%,18.5%,nt,nt
SMILES,AmpC inh no detg,Sm TGR block,AmpC detergent,AMA1 RON2 block,RE007 growth inh
CC1=C(C(=O)OC(C)C)C(c2cccc([N+](=O)[O-])c2)n2c(cc(=O)[nH]c2=S)N1 (stereo not given),35.5µM*,1.0%,-16.0%,33.7%,28.5%
CN(C)c1ccc(NC(=S)c2ccccn2)cc1,-30.2%,-15.7%,-10.3%,14.1µM*,?
Cc1cccc(N2C(=O)/C(=C/c3ccc(N4CCN(C)CC4)o3)C(=O)NC2=S)c1C,2.6%,-25.1%,?,0.0%,-8.6%
CCOC(=O)c1c(N2C(=O)CC(Sc3ccccc3C(=O)O)C2=O)sc(C)c1C (stereo not given),-33.7%,4.47µM*,-0.8%,-2.8%,-10.5%
COc1ccc(OC)c(NC(=O)c2cn(CC(C)C)c(=O)c3cc(OC)c(OC)cc23)c1,nt,-11.3%,-2.9%,nt,nt
Cc1ccc(NC(=O)C(C)Sc2nc(=O)cc(N)n2-c2cccc(C)c2)cc1 (stereo not given),nt,-8.2%,-7.5%,nt,nt
COc1cccc(NC(=O)CSC2=Nc3ccccc3N=C(c3ccc(F)cc3)C2)c1,nt,0.5%,23.9%,nt,nt
O=C(C[n+]1ccc(C(=O)NCc2ccccc2)cc1)c1ccc(OC(F)F)cc1,-18.7%,1.2%,4.5%,32.0%,6.5%
C=CCc1ccc(OCCCCNC2CCCC2)c(OC)c1,0.7%,6.4%,4.9%,-16.0%,-4.1%
CC(=O)CCS(=O)(=O)c1ccc(Oc2ccc(S(=O)(=O)CCC(C)=O)cc2)cc1,1.0%,10µM*,-0.2%,3.9%,-15.6%
Cn1c(Nc2ccc(Cl)cc2)cc(=O)n(C)c1=O,-2.5%,20µM*,7.7%,-4.6%,2.2%
O=[N+]([O-])c1cc(-c2ccc([As](=O)(O)O)cc2)ccc1[As](=O)(O)O,-13.0%,8.91µM*,-4.5%,nt,nt
CCCn1nnc(NC(=O)/C=C/c2ccco2)n1,-7.3%,5.62µM*,6.3%,-11.3%,-1.1%
CC/C=C\[C@H](O)[C@H](O)C1=C(C)C(=O)[C@]2(O1)C(=O)N[C@@](OC)(C(=O)c1ccccc1)C2O (stereo not given in full),-13.6%,39.8µM*,9.2%,-6.4%,-5.1%
CCN(c1ccccc1)S(=O)(=O)c1cc(NC(=O)CSc2n[nH]c(=O)[nH]c2=O)ccc1Cl,20µM*,-19.3%,-9.4%,0.5%,0.1%
CC1(C)CC(=O)C=C(OC(=O)c2ccc(Cl)cc2)C1,3.9%,14.1µM*,-4.6%,11.4%,-3.9%
COC(=O)c1cc(O)cc(OC)c1Oc1cc(C)cc(O)c1C(=O)O,-40.4%,7.08µM*,2.7%,?,0.5%
CC(C)(C)c1ccc(C(=O)NC(Cc2c[nH]c3ccccc23)C(=O)OCC(=O)c2ccc(Br)cc2)cc1 (stereo not given),nt,-1.0%,8.3%,nt,nt
Cc1ccc2[nH]c3c(=O)n(CC(=O)N(CCN(C)C)Cc4ccccc4)ncc3c2c1,nt,12.1%,20.8%,nt,nt
CCc1ccc(CNC(=O)c2ccc(CS(=O)(=O)Cc3ccccc3C)o2)cc1,nt,-2.5%,7.8%,nt,nt
